Bioassay records as filed in PubChem.
FBW7 act: human FBW7 E3 ligase activation, primary screen | Q969H0 | AlphaScreen FBW7–phospho-cyclin E peptide binding, activator screen | normalized activity (activation), % at 26.1 µM | 650,000 tested, 0.13% active | AID 1259310; in the data active means normalized activity above about 1.9%;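 further: purified mutant Fbw7 with reduced substrate affinity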
TEAD-YAP inh: TEAD-YAP interaction inhibition; 640,000 tested, 1.4% active; HEK-TIYL cells, TEAD-Gal4/YAP UAS-luciferase luminescence; inhibition, % at 9.12 µM; in the data active means inhibition above about 32%;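 further: 0% = median of test compound wells and 100% = reference inhibitor wells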
GPR151 activ: activates the human receptor GPR151. PathHunter beta-arrestin GPR151 cells, luminescence. Q8TDV0. 650,000 tested, 1% active. activation, % at 11.2 µM; in the data active means activation above about 4.9%;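 further: 0% = median of compound wells and 100% = cells with positive control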
MITF inh: blocks human microphthalmia-associated transcription factor. 650,000 tested, 0.91% active. O75030. AlphaScreen MITF homodimerization, bead proximity signal. AID 1259374. inhibition, % at 2.6 µM; in the data active means inhibition above about 50%;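 further: 0% = vehicle wells with protein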
Target sequence (O75030 whole entry, looked up): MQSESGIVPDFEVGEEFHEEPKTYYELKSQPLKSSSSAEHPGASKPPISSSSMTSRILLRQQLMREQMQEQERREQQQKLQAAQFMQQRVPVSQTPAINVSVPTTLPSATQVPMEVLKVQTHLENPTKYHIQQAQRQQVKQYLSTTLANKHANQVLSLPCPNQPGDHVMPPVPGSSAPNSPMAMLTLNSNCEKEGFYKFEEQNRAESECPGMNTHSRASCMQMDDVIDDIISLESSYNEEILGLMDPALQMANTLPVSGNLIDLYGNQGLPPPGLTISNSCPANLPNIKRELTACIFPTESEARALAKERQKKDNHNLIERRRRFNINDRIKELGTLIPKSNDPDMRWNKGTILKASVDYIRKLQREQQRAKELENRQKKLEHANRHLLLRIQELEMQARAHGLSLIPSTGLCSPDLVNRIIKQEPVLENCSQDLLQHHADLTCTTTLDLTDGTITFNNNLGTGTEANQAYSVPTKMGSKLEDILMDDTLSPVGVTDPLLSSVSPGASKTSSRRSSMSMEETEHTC
GPR151 conf act: confirmation of human GPR151 activators; 6,700 tested, under 10 active; activation, % at 11.2 µM; GPR151 PathHunter beta-arrestin cells, luminescence, 90 min; % of EA-reagent control over plate median; shares compounds with GPR151 activ; AID 1508609;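 active means mean percent activation across replicates above the confirmation screen cutoff of 4.91%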
GPR119 ag: counter-screen for GPR151 activators: effect on human GPR119 | shares compounds with GPR151 activ | GPR119 PathHunter beta-arrestin cells, luminescence, 90 min; 0 = compound-well median, 100 = enzyme-acceptor control | activation, % at 11.2 µM | 6,700 tested, 0.3% active;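 active means mean percent activation in the counterscreen above 29.09%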;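 further: counterscreen on off-target GPR119 to flag nonselective hits from the GPR151 activator screen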
Active calls of the source: *; nt = no result given. Sampled rows, rich in hits. Any-hit rate of the full collection: about 3.5%.

SMILES	FBW7 act	TEAD-YAP inh	GPR151 activ	MITF inh	GPR151 conf act	GPR119 ag
CCNC(=O)/C(=C\c1ccc(OC)cc1)NC(=O)c1ccc(Br)cc1	0	6	5.1*	11	0	3
CC1CCC(N2CCN(Cc3ccc(F)cc3)CC2)CC1 (stereo not drawn)	0	-3	0	34	nt	nt
CCOC(=O)C1(Cc2cccc(OC)c2)CCN(Cc2c(C)nc3sccn23)CC1	0	26	1	12	nt	nt
Cc1nc(CNc2nncc(-c3ccc(Cl)cc3)n2)cs1	0	-24	9.4*	0	-1	3
c1ccc(-c2cnc3ccc(NC4CCOCC4)nn23)cc1	-1	23	0	-5	nt	nt
COc1cc2c(cc1OC)CN(Cc1cc(OC)c3c(c1)OCO3)CC2	0	2	0	24	nt	nt
COCC(=O)N1CCN(CC(=O)c2ccco2)CC1	0	5	4.9*	9	0	-7
CCOC(=O)c1c(NC(=O)c2cc3cc(Cl)ccc3oc2=O)sc(C(C)=O)c1C	0	6	8.1*	1	-1	-15
CCOc1ccc2c(c1)c(=O)c(C(=O)c1ccccc1)cn2CC(=O)Nc1ccccc1	0	-5	6.3*	14	0	1
COc1ccc(S(=O)(=O)NC(C)C(N)=O)cc1 (stereo not drawn)	0	3	6.0*	3	0	2
COc1ccc(Cl)cc1NC(=O)n1cc(C)cn1	0	6	-1	6	nt	nt
CC(=O)N(C1=C(Nc2ccccc2)C(=O)c2ccccc2C1=O)c1ccccc1	0	9	-2	21	nt	nt
COc1cc2c(cc1OC)C(c1cc(Br)ccc1F)N(C(=O)CC(C)C)CC2 (stereo not drawn)	0	-1	1	-7	nt	nt
Cc1ccc(NCC(=O)N/N=C/c2cc(Br)cc(C)c2O)cc1	0	3	-1	3	nt	nt
O=C(CSc1ccc(F)cc1)Nc1nc(-c2ccc(F)cc2)cs1	0	12	7.7*	3	-2	12
COc1cccc(N2C(=O)NC(=O)/C(=C/c3c(OC)ccc4ccccc34)C2=O)c1	0	3	-1	-11	nt	nt
Nc1nnc(-c2ccc(C(=O)O)cc2)s1	0	-5	7.6*	5	1	0
CC1=C(C(=O)OCc2ccccc2)C(c2ccc(C(F)(F)F)cc2)C2=C(CCCC2=O)N1 (stereo not drawn)	0	-6	2	-8	nt	nt
COc1ccc(CN2CCN(C3CCCC3)CC2)cc1OC	0	9	-1	47	nt	nt
CCOc1cnc(C(=O)NNC(=O)c2ccc(S(=O)(=O)N(C)C)cc2)o1	0	1	6.0*	-6	0	-4
Cc1cc(OCC(=O)NCc2ccc(F)cc2)ccc1Cl	0	2	6.1*	7	-1	-3
CC(=O)c1ccc(NC(=O)Nc2ccc(NS(=O)(=O)c3ccc(C)cc3)cc2)cc1	0	13	0	15	nt	nt
Cc1ccccc1C(=O)Nc1ccccc1NC(=O)Nc1cccs1	0	-13	12*	10	0	4
CCCCNC(=O)/C(=C\c1cccc([N+](=O)[O-])c1)NC(=O)c1ccc(C)cc1	0	-12	0	-2	nt	nt
O=[N+]([O-])c1ccc(CN2CCSCC2)cc1	0	5	1	48	nt	nt
SMILES	FBW7 act	TEAD-YAP inh	GPR151 activ	MITF inh	GPR151 conf act	GPR119 ag
Cc1nnc(SCC(=O)N2CCCCC2)n(N)c1=O	0	5	-1	10	nt	nt
CN(CCC#N)c1ncnc2c1oc1ccccc12	0	-9	10*	-7	0	4
COC(=O)C1=C(C)N(c2ccc(C(C)C)cc2)C(=O)/C1=C\c1ccco1	0	29	6.0*	11	0	12
Cc1ccccc1OCC(=O)NN1CC(O)=C(c2nc(-c3ccc(F)cc3)cs2)C1=N	0	7	5.6*	0	1	0
Cn1c(=O)c2nc(SCC(=O)Nc3cccc(C(F)(F)F)c3)n(C)c2n(C)c1=O	0	11	-1	13	nt	nt
CCOc1ccc(/C=C2\SC(=S)N(CC(=O)Nc3ccc(O)cc3)C2=O)cc1	0	0	5.7*	2	2	6
O=C(Nc1ccc2c(c1)OCO2)c1ccnc(N2CCC(N3CCOCC3)CC2)c1	0	-9	5.7*	-10	1	0
CCC(=O)Nc1ccc(NC(=O)/C=C/c2cc(Br)ccc2OC)cc1	0	7	9.6*	-5	0	1
CCOc1ccc2ccc(OCC)c(C=C3C(=O)NC(=O)NC3=O)c2c1	0	-30	-1	18	nt	nt
CC(=O)Oc1cccc(C(=O)Nc2cc(C(=O)O)cc(C(=O)O)c2)c1	0	5	0	1	nt	nt
S=c1nc2c(n[nH]1)c1ccccc1n2CCc1ccccc1	0	4	6.5*	7	2	7
Fc1ccc(CNc2ccc3ncc(-c4ccc5c(c4)OCO5)n3n2)cc1	0	23	8.4*	12	0	4
OC(COc1ccccc1)CN1CCN(CC(O)COc2ccccc2)CC1 (stereo not drawn)	0	10	0	-10	nt	nt
O=C(c1ccc([N+](=O)[O-])cc1)N1CCC(C(=O)N2CCN(c3ccccc3)CC2)CC1	0	1	11*	10	0	0
Cc1ccc(/C=C2\C(=O)NC(=S)N(c3cccc(Cl)c3)C2=O)o1	0	0	0	4	nt	nt
CC(=O)c1ccc(NC2=C(N3CCCCC3)C(=O)c3ccccc3C2=O)cc1	0	-4	-2	3	nt	nt
COc1ccc(-c2nc(NCCc3ccc(O)cc3)nc(OC)n2)cn1	0	-4	5.9*	4	-1	-8
C/C(=N\NC(=O)c1nnn(-c2nonc2N)c1-c1ccccc1)c1ccc(O)cc1	0	13	2	1	nt	nt
O=C1[C@H]2[C@H]3[C@H](O)[C@H](O)C/C(=N\OCc4ccccc4)[C@H]3CC[C@H]2C(=O)N1C1CCCCC1	1	nt	5.8*	2	2	21
O=S(=O)(c1ccc(Cl)cc1Br)N1CCN(Cc2ccccc2)CC1	0	-6	6.2*	-2	0	-9
COc1ccc(C(=O)Nc2ccc3c4c(cccc24)CC3)cc1OC	0	-16	-1	-2	nt	nt
O=[N+]([O-])c1ccc2nc(CCCc3nc4ccc([N+](=O)[O-])cc4[nH]3)[nH]c2c1	0	13	-1	5	nt	nt
Cn1c(=O)c2c(nc(-n3ccnc3)n2Cc2ccc([N+](=O)[O-])cc2)n(C)c1=O	0	-1	5.0*	16	1	22
COc1cc(NC(=O)c2cncc(-c3ccc(N4CCOCC4)nc3)c2)cc(OC)c1OC	0	5	-1	12	nt	nt
COc1ccc(C(=O)N2CCN(CCNC(=O)C(=O)Nc3ccccc3)CC2)cc1	0	-10	-1	-15	nt	nt
CCNC(=O)/C(=C/c1cccc([N+](=O)[O-])c1)NC(=O)c1ccc(C)cc1	1	-2	5.9*	3	1	-2
CCOc1ccccc1/C=C1\NC(=S)NC1=O	0	-10	-1	4	nt	nt
